Test results taken from PubChem BioAssay AID1345085 (National Center for Advancing Translational Sciences (NCATS), 2018).
Results filed as inconclusive are left out. Values without a mark were called inactive. Active and inactive are the calls of the source. The call rests on the fitted dose curve; in most records, active means well fitted cell-killing curve with a large enough effect; inconclusive means small, poorly fitted or top-dose-only effect, or effect the other way; inactive means no such curve, though single readings can be large or run the other way.

What follows are compounds tested on Jar (assay: Confirmatory qHTS for gynecologic anti-cancer compounds from libraries of approved drugs and bioactive compounds). Settings: gynecologic cancer cell panel viability, ATPlite luminescence, 48 h; series mostly up to 57.6 µM; activity change, negative = viability loss: at the top concentration.
Method in brief: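 Cells (1,000/well) plated 16 h, then exposed 48 h at 37 °C to 11 concentrations (1:3) from 57.5 uM to 0.977 nM. Viability by ATPlite luminescence after 15 min; IC50 derived, with HEK 293T used for selectivity index.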
Further: nearly all actives have a fitted effect of over 55% in size.
On the % scale 0 is the no-effect control and ±100 the full control effect; potency means the concentration at half of the fitted maximal effect.

| SMILES | Potency | activity change, negative = viability loss |
| --- | --- | --- |
| Cc1nc(NC(=O)N2CCCC2C(N)=O)sc1-c1ccnc(C(C)(C)C(F)(F)F)c1 (stereo unspecified) | 12.2 µM (active) |  |
| CNC1CCC(N(Cc2cccc(-c3ccncc3)c2)C(=O)c2sc3ccccc3c2Cl)CC1 (stereo unspecified) | 34.3 µM (active) |  |
| CC(=O)Nc1cccc(-n2c(=O)n(C3CC3)c(=O)c3c(Nc4ccc(I)cc4F)n(C)c(=O)c(C)c32)c1 |  | 5.76% |
| S=c1nc[nH]c2nc[nH]c12 | 13.7 µM (active) |  |
| Cc1cnc(Nc2ccc(F)cc2Cl)nc1-c1c[nH]c(C(=O)NC(CO)c2cccc(Cl)c2)c1 (stereo unspecified) |  | -14% |
| COc1cccc2c1C(=O)c1c(O)c3c(c(O)c1C2=O)C[C@@](O)(C(=O)CO)C[C@@H]3O[C@H]1C[C@H](N)[C@H](O[C@@H]2CCCCO2)[C@H](C)O1 | 13.7 µM (active) |  |
| CC(=O)OC12COC1CC(O)C1(C)C(=O)C(O)C3=C(C)C(OC(=O)C(O)C(NC(=O)OC(C)(C)C)c4ccccc4)CC(O)(C(OC(=O)c4ccccc4)C21)C3(C)C (stereo unspecified) | 0.0432 µM (active) |  |
| CC(Oc1cc(-n2cnc3ccc(CN4CCN(C)CC4)cc32)sc1C(N)=O)c1ccccc1C(F)(F)F (stereo unspecified) | 3.06 µM (active) |  |
| Cc1cnc(CNC(=O)c2c(=O)c3ccc(N4CCCN(C)CC4)nc3n3c2sc2ccccc23)cn1 |  | 14.2% [at 10.7 µM] |
| CS(=O)(=O)c1ccc(-c2cnc(N)c(C(=O)Nc3ccccc3)n2)cc1 |  | -4.41% |
| CCCCN(CCCC)C(=O)CN1C[C@H](c2ccc3c(c2)OCO3)[C@@H](C(=O)O)[C@@H]1c1ccc(OC)cc1 |  | -5.2% |
| CC[C@H](Nc1ncnc2nc[nH]c12)c1nc2cccc(F)c2c(=O)n1-c1ccccc1 |  | -10.1% [at 10.7 µM] |
| COc1ccc2c(c1OC)C(=O)O[C@@H]2[C@H]1c2c(cc3c(c2OC)OCO3)CCN1C | 30.6 µM (active) |  |
| Cc1ccc(C(=O)N(CCCN)C(c2oc3cc(Cl)ccc3c(=O)c2Cc2ccccc2)C(C)C)cc1 (stereo unspecified) | 0.0137 µM (active) |  |
| Cn1cc(-c2[nH]c3cc(NC(=O)[C@H](N)C4CCCCC4)cc4c3c2C=NNC4=O)cn1 | 10.9 µM (active) |  |
| CNC(=O)c1ccccc1Sc1ccc2c(/C=C/c3ccccn3)n[nH]c2c1 | 19.3 µM (active) |  |
| CN1C(=O)C(Cc2c[nH]c3ccccc23)NC1=S (stereo unspecified) |  | -8.95% [at 19.5 µM] |
| O=C(Nc1cccnc1)N1CCC(Cc2cccc(Oc3ccc(C(F)(F)F)cn3)c2)CC1 | 9.68 µM (active) |  |

| SMILES | Potency | activity change, negative = viability loss |
| --- | --- | --- |
| CCN(CC)CCOc1ccc(/C(=C(\Cl)c2ccccc2)c2ccccc2)cc1 | 89.1 µM (active) |  |
| O=C(CCCCCCNC(=O)c1cnc(N(c2ccccc2)c2ccccc2)nc1)NO | 8.63 µM (active) |  |
| Cc1cc(Nc2nc(N[C@@H](C)c3ncc(F)cn3)ncc2Cl)n[nH]1 |  | 19.1% |
| Cc1cc(C(=O)N2CCN(c3cccc(Cl)c3)CC2)n(-c2ccccc2)n1 | 1.72 µM (active) |  |
| CCN1C[C@H](C)n2c(c(O)c3c(=O)n(Cc4ccc(F)c(Cl)c4)nc(C(=O)NC)c32)C1=O |  | -4.15% |
| O=c1[nH]c(=O)n([C@H]2C[C@H](O)[C@@H](CO)O2)cc1C(F)(F)F |  | -21% |
| C[C@@H](Oc1cc(-c2cnn(C3CCNCC3)c2)cnc1N)c1c(Cl)ccc(F)c1Cl | 15.3 µM (active) |  |
| Cn1cnc2c(F)c(Nc3ccc(Br)cc3F)c(C(=O)NOCCO)cc21 |  | 5.2% |
| CCc1c2c(nc3ccc(O)cc13)-c1cc3c(c(=O)n1C2)COC(=O)[C@]3(O)CC | 1.72 µM (active) |  |
| CCOc1ccc(Nc2nc(-c3c(C)nc4ccccn34)cs2)cc1 | 0.0243 µM (active) |  |
| Cc1ccc(C(=O)N(CCCN)C(c2nc3cc(Cl)ccc3c(=O)n2Cc2ccccc2)C(C)C)cc1 (stereo unspecified) | 0.0153 µM (active) |  |
| CC[C@@]1(O)C(=O)OCc2c1cc1n(c2=O)Cc2cc3c(CN(C)C)c(O)ccc3nc2-1 | 7.69 µM (active) |  |
| COc1cccc2c1C(=O)c1c(O)c3c(c(O)c1C2=O)C[C@@](O)(C(=O)CO)C[C@@H]3O[C@H]1C[C@H](N)[C@H](O)[C@H](C)O1 | 1.72 µM (active) |  |
| Nc1ccn([C@@H]2O[C@H](CO)[C@@H](O)C2(F)F)c(=O)n1 |  | -22.8% |
| CC(C)Oc1ccc2c(=O)c(-c3ccccc3)coc2c1 | 21.7 µM (active) |  |
| COc1cc(N2CCC(N3CCN(C)CC3)CC2)ccc1Nc1ncc(Cl)c(Nc2ccccc2S(=O)(=O)C(C)C)n1 | 17.2 µM (active) |  |
| CCCC(=O)O[C@]1(C(=O)CCl)[C@@H](C)C[C@H]2[C@@H]3CCC4=CC(=O)C=C[C@]4(C)[C@@]3(F)C(=O)C[C@@]21C | 43.2 µM (active) |  |
| COC(=O)c1ccc2c(C(=Nc3ccc(N(C)C(=O)CN4CCN(C)CC4)cc3)c3ccccc3)c(O)[nH]c2c1 |  | -10.2% |
